This note sets out measurements from publication PMC10668032, “Altered binding affinity of SIX1-Q177R correlates with enhanced WNT5A and WNT pathway effector expression in Wilms tumor”.

The full ranking holds about 33,000 sequences; the median of “e-score” is about -0.05, and the highest 2% start at about 0.38. The list comes from a sample in which the highest values are over-represented; it also holds similar and randomly drawn sequences.

For the assay, the target named is T1, SIX1-Q177R homeodomain (human, UniProt Q15475 108-198, Q177R).
T1 sequence: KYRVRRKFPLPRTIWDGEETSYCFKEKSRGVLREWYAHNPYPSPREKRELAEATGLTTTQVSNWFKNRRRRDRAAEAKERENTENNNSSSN
Briefly: universal protein binding microarray; Universal all-10-mer PBM (8x60K, AMADID 030236), 300 nM GST-tagged protein, Alexa Fluor 488 anti-GST; buffer, salt, pH and temperature not stated (as in Berger); high values mean tight binding. The conditions noted are these: protein: ivt; tags: N-terminal GST; dsDNA, one strand shown. Summed up: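 GST-tagged homeodomains were made by in vitro transcription/translation and quantified by anti-GST western blot against a recombinant GST standard curve. They were applied in duplicate at 300 nM final concentration to universal 'all 10-mer' protein binding microarrays (8×60K format). Binding was quantified as 8-mer E-scores with the Universal PBM Analysis Suite.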
For the sequence ATGTGTCG, the binding signal was found to be 0.188 ± 0.0615 E-score.

Turning to CACACAAC, the binding signal turned out to be 0.153 ± 0.0694 E-score.

CACCTGCC: the binding signal was determined as 0.225 ± 0.0171 E-score.

Turning to CCCCTCGA, the binding signal was 0.23 ± 0.0411 E-score.

With GATCCCAC, the binding signal was 0.24 ± 0.0253 E-score.

For ACACCCGA, the binding signal was determined as 0.457 ± 0.00947 E-score.

For the sequence AGACTCGG, the binding signal amounted to 0.16 ± 0.0294 E-score.

With TATATATA, the binding signal was determined as 0.181 ± 0.042 E-score.

Consider ACACTACA, for which the binding signal amounted to 0.41 ± 0.0193 E-score.

With AGTGTTAC, the binding signal turned out to be 0.387 ± 0.0129 E-score.

On to CGGGTGTA, for which the binding signal is 0.47551 ± 0.00024 E-score.

Consider AACACGAC, for which the binding signal came out at 0.373 ± 0.0147 E-score.

With AGCGAGTG, the binding signal was 0.268 ± 0.0193 E-score.

Regarding GGAGTACC, the binding signal stood at 0.218 ± 0.0355 E-score.

Turning to CGGGGTCC, the binding signal is 0.241 ± 0.0168 E-score.

For GTTAAGGA, the binding signal amounted to 0.163 ± 0.00211 E-score.

In the case of GGGATCGA, the binding signal came to 0.257 ± 0.0548 E-score.

As to CGTGTCCC, the binding signal was determined as 0.398 ± 0.0161 E-score.

With ACACTAGT, the binding signal was 0.389 ± 0.00685 E-score.

GTAACAGA: the binding signal turned out to be 0.16 ± 0.00854 E-score.

Regarding AGTGTCAC, the binding signal came to 0.45 ± 0.00611 E-score.

Turning to ACGGGGTA, the binding signal is 0.233 ± 0.00738 E-score.

As for CACGTCAC, the binding signal is 0.16 ± 0.0113 E-score.

As for ACGAGTTA, the binding signal is 0.205 ± 0.00221 E-score.

Take ACACGAAC: the binding signal came out at 0.3433 ± 0.00132 E-score.

Turning to CACACCCG, the binding signal stood at 0.423 ± 0.0208 E-score.

GTCGACAC: the binding signal amounted to 0.4143 ± 0.00159 E-score.

As for CACGTTAC, the binding signal came out at 0.179 ± 0.0457 E-score.

As for AAACAACA, the binding signal came to 0.166 ± 0.016 E-score.

As to GTGTCGTA, the binding signal came out at 0.45 ± 0.0119 E-score.

For the sequence GAAGCACC, the binding signal is 0.238 ± 0.00424 E-score.

In the case of ATACGCCA, the binding signal is 0.151 ± 0.00585 E-score.

Take ACACTCTG: the binding signal came to 0.404 ± 0.00495 E-score.

ACCGAACC: the binding signal was 0.197 ± 0.00959 E-score.

For CTCAGCAC, the binding signal was determined as 0.185 ± 0.0185 E-score.

As to CAATAGTG, the binding signal was 0.17 ± 0.0397 E-score.

Take GTGTGTGA: the binding signal amounted to 0.229 ± 0.0436 E-score.

Take GGTGTTAC: the binding signal came out at 0.474 ± 0.00578 E-score.

AAACCCTA: the binding signal was found to be 0.157 ± 0.0426 E-score.

For the sequence CGGGGATA, the binding signal was found to be 0.202 ± 0.00822 E-score.

For GCCGATCC, the binding signal was 0.19 ± 0.00748 E-score.

On to CAACACTA, for which the binding signal stood at 0.34 ± 0.0042 E-score.

In the case of ATACCATC, the binding signal was 0.151 ± 0.00506 E-score.

On to GCAACCCC, for which the binding signal is 0.184 ± 0.013 E-score.

In the case of CACGTTCA, the binding signal stood at 0.158 ± 0.0324 E-score.

For the sequence AGGTGTAG, the binding signal was found to be 0.473 ± 0.00747 E-score.

Regarding CACTGTGC, the binding signal came out at 0.204 ± 0.00431 E-score.

Turning to GTGGGACA, the binding signal came out at 0.171 ± 0.0189 E-score.

As to ACGCCGAT, the binding signal worked out at 0.152 ± 0.0158 E-score.

For CCCCGCGG, the binding signal stood at 0.193 ± 0.0298 E-score.

For the sequence GAACACGC, the binding signal turned out to be 0.393 ± 0.0119 E-score.

Turning to CAAGGGTG, the binding signal was 0.252 ± 0.0109 E-score.

For CGTACACC, the binding signal worked out at 0.483 ± 0.00107 E-score.

With GCGGATAC, the binding signal was 0.2681 ± 0.00246 E-score.

With GTAGTGAC, the binding signal is 0.26 ± 0.0183 E-score.

For the sequence AACCCCCG, the binding signal stood at 0.244 ± 0.0392 E-score.

For CTCGTACA, the binding signal came out at 0.17 ± 0.0125 E-score.

Regarding CACGAGGG, the binding signal was determined as 0.189 ± 0.00843 E-score.

Regarding CCCATACA, the binding signal amounted to 0.192 ± 0.0397 E-score.

On to ACTTACTC, for which the binding signal was determined as 0.179 ± 0.00345 E-score.

As to ATACCCTG, the binding signal worked out at 0.31 ± 0.0148 E-score.

Turning to GAACACCA, the binding signal was found to be 0.4685 ± 0.000778 E-score.

ACCCCGGG: the binding signal was 0.302 ± 0.0198 E-score.

On to CCCTTGTA, for which the binding signal was determined as 0.2081 ± 0.00151 E-score.

Consider CTGAACCC, for which the binding signal came out at 0.187 ± 0.0441 E-score.

Regarding AACACTGC, the binding signal came to 0.375 ± 0.0233 E-score.

Consider GTATCACA, for which the binding signal is 0.3 ± 0.034 E-score.

In the case of GATACTCC, the binding signal was found to be 0.223 ± 0.00252 E-score.

On to CTACACTA, for which the binding signal amounted to 0.401 ± 0.013 E-score.

For TACGGACA, the binding signal is 0.168 ± 0.019 E-score.

As to ACACTATC, the binding signal worked out at 0.342 ± 0.0149 E-score.

With ACGGACAC, the binding signal turned out to be 0.41 ± 0.0174 E-score.

With CACCCCAG, the binding signal was 0.36 ± 0.0234 E-score.

CACGCACA: the binding signal is 0.262 ± 0.00327 E-score.

Take CCTCTTTA: the binding signal was 0.171 ± 0.0307 E-score.

Regarding AACACTTG, the binding signal was found to be 0.336 ± 0.0307 E-score.

Consider CTACACGA, for which the binding signal was 0.388 ± 0.00636 E-score.

CCATGACA: the binding signal is 0.222 ± 0.0113 E-score.

For the sequence CACGCCGG, the binding signal is 0.287 ± 0.0131 E-score.

In the case of GTCTACAC, the binding signal came out at 0.42 ± 0.0105 E-score.

As for ATTGGGTG, the binding signal came out at 0.261 ± 0.0204 E-score.

For GATTACAC, the binding signal was 0.451 ± 0.00984 E-score.

As for CACCAAAA, the binding signal came to 0.217 ± 0.0236 E-score.

Regarding CCCCAATA, the binding signal came out at 0.153 ± 0.00289 E-score.

As for CAGTGTTC, the binding signal worked out at 0.355 ± 0.0115 E-score.

For the sequence CACGACTG, the binding signal turned out to be 0.19 ± 0.0173 E-score.
